Test results taken from PubChem BioAssay AID463173 (ICCB-Longwood Screening Facility, Harvard Medical School, 2010).
Screen size: about 52,000 compounds; about 4,300 (8.3%) were called active. Cut-off read from the data, not from the text of the source: active = survival mostly below about 52% (no sharp cut-off); inactive = mostly above about 56%. Many of the other results were omitted from the sample, so actives are more common in it than they were.

system: DeltatarO mutant; test: growth inhibition of S. aureus wild type versus tarO mutant, primary screen, teichoic acid synthesis inhibitors, RN4220, OD600 (AID 463173); conditions: OD600, 18 h, hits give low values, screened at 18.75 µg/mL (by protocol)

| SMILES | survival |
| --- | --- |
| CCOC(=O)c1c(C)[nH]c(C)c1S(=O)(=O)N(C)CC(=O)Nc1cc(Cl)ccc1C | 94% (inactive) |
| CCCN(C(=O)c1cc2c(=O)oc3ccc(C)cc3c2s1)c1ccc(OCC)cc1 | 48% (inactive) |
| COc1ccc(NC(=O)c2[nH]nc3c2CSc2ccccc2-3)c(OC)c1 | 49% (inactive) |
| CCOc1cc(-c2ccc(OC(=O)c3ccc(Cl)cc3)c(OC)c2)cc(=O)c2c(C)oc(C)c12 | 80% (inactive) |
| CC(C)c1cnc2c(c1SCC(=O)Nc1cccc([N+](=O)[O-])c1)c(=O)n(C)c(=O)n2C | 69% (inactive) |
| O=C(NCc1ccc(F)cc1)C1CCCCN1S(=O)(=O)c1ccc(F)cc1 (stereo not drawn) | 32% (active) |
| Cc1nnc(N(C)C(=O)Cc2ccc3c(c2)OCO3)s1 | 73% (inactive) |
| CCOC(=O)Cc1c(C)nc2c(-c3ccc(OC)c(OC)c3)c(C)nn2c1C | 82% (inactive) |
| CC(C)c1ccc2oc(-c3ccc(Cl)c(NC(=O)Cc4ccccc4)c3)nc2c1 | 116% (inactive) |
| COc1ccc(-c2nc3ccccc3s2)cc1NC(=O)c1ccccc1F | 151% (inactive) |
| COc1ccc(CCNC(=O)CSc2nc3ccccc3nc2Cc2ccc(C)cc2)cc1OC | 35% (active) |
| Cc1cc(=O)n(CC(=O)Nc2ccc(Cl)c(Cl)c2)c(-n2nc(C)cc2C)n1 | 117% (inactive) |
| CCOc1ccc(NC(=O)c2ccc(NC(=O)N3CCSc4ncccc43)cc2)cc1 | 76% (inactive) |
| CC(C)CNCC(=O)N(C1CCCCC1)C1CCCCC1 | 116% (inactive) |
| CCN1CCN(c2ncnc3c2cnn3-c2ccc(C)cc2)CC1 | 101% (inactive) |
| COc1cccc(OCc2cc(=O)n3c(-c4ccccc4)csc3n2)c1 | 74% (inactive) |
| CCn1c(C(=O)NCCc2ccc(OC)c(OC)c2)cc2sc(Cl)cc21 | 32% (active) |
| Cc1cc(C)cc(NC(=O)Nc2cccs2)c1 | 26% (active) |
| Cc1c(Cl)cccc1NC(=O)NCCOCCn1c(=O)oc2ccccc21 | 51% (inactive) |
| CCOC(=O)c1cc2sccc2n1CC(=O)NC1CCC(C)CC1 (stereo not drawn) | 95% (inactive) |

| SMILES | survival |
| --- | --- |
| COc1nc(-c2ccc(C)cc2)ccc1-c1noc(-c2ccc(C(C)(C)C)cc2)n1 | 47% (inactive) |
| COc1cc(C(=O)Oc2c(Sc3ccccc3)c(C)nn2-c2ccccc2)cc(OC)c1OC | 83% (inactive) |
| CCN(CC)S(=O)(=O)c1nnc(NC(=O)c2ccc(C)cc2)s1 | 63% (inactive) |
| CCOC(=O)C1CCCN(C(=O)c2ccc3c(c2)sc2nc(-c4cccc(OC)c4)cn23)C1 (stereo not drawn) | 77% (inactive) |
| CCOc1ccc(NC(=O)c2ccc(-c3ccccc3)s2)cc1 | 86% (inactive) |
| COc1ccc(-n2ccn(Cc3ccccc3Cl)c(=O)c2=O)cc1OC | 61% (inactive) |
| NCCSC1CC(=O)N(c2ccc(Cl)cc2)C1=O (stereo not drawn) | 88% (inactive) |
| COc1ccc2nc3sc(C(=O)NCCc4ccc(Cl)cc4)cc3cc2c1 | 103% (inactive) |
| COCCNC(=O)CCn1nc(-c2ccc(Cl)cc2)c2ccccc2c1=O | 77% (inactive) |
| COc1ccc(-c2nc(CS(=O)CC(=O)NCc3ccccc3Cl)c(C)o2)cc1OC (stereo not drawn) | 72% (inactive) |
| COc1ccc(NC(=O)Cn2c(=O)n(-c3ccc(OC)cc3)c(=O)c3ccc(C(=O)NCc4ccc(C)cc4)cc32)cc1 | 77% (inactive) |
| CCOc1ccc(N2CC(c3nc4ccccc4n3Cc3cccc(Cl)c3)CC2=O)cc1 (stereo not drawn) | 37% (active) |
| O=C(O)CCc1ccc(-c2ccc(Br)cc2)n1-c1ccccc1O | 64% (inactive) |
| O=C(Nc1cccc(F)c1F)C1CCN(c2ncccn2)CC1 | 62% (inactive) |
| O=C(O)c1ccc(N2C(=O)c3[nH]nc(-c4ccccc4)c3C2c2cccc(F)c2)cc1 (stereo not drawn) | 92% (inactive) |
| Cc1ccc(CSc2ncc(Cl)c(C(=O)Nc3nnc(C)s3)n2)cc1 | 32% (active) |
| CCCCOc1cccc(C(=O)Nc2ccc3oc(-c4cccnc4)nc3c2)c1 | 46% (active) |
| O=C(COc1ccccc1Cl)Nc1nc(-c2ccc(F)cc2)ns1 | 55% (inactive) |
| Nc1nnc(CCN2C(=O)CSC2=O)s1 | 95% (inactive) |
| CCOC(=O)c1sc2ncn(CC(=O)Nc3ccc(C)cc3Br)c(=O)c2c1C | 66% (inactive) |

| SMILES | survival |
| --- | --- |
| Cc1ccc2oc(-c3cc(NC(=O)c4ccco4)ccc3Cl)nc2c1 | 0% (active) |
| Cc1ccc2c(c1)c(=O)c1ccccc1n2CCCC(=O)Nc1ccc(Cl)c(Cl)c1 | 45% (active) |
| Cc1ccsc1CN1CCc2nc(Nc3ccccc3)ncc2C1 | 61% (inactive) |
| O=C(Cn1ncc2c3ccccc3n(Cc3ccc(Cl)cc3)c2c1=O)NCCC1=CCCCC1 | 89% (inactive) |
| Cc1ccc(-n2ncc(C(=O)NCc3ccc4c(c3)OCO4)c2C2CCN(C(=O)OC(C)(C)C)CC2)c(C)c1 | 92% (inactive) |
| CCn1cc(C(=O)NCc2ccc(Cl)cc2)c(=O)c2cc(S(=O)(=O)N3CCc4ccccc4C3)ccc21 | 64% (inactive) |
| CCOC(=O)c1c(C)oc2nc(C)nc(Nc3cc(C)cc(C)c3)c12 | 89% (inactive) |
| COc1cccc(Cc2nc3ccccc3nc2SCC(=O)Nc2cc(OC)ccc2OC)c1 | 47% (active) |
| O=C(NCc1cccc(Br)c1)C1CCN(C(=O)c2sccc2-n2cccc2)CC1 | 66% (inactive) |
| Cc1ccc(CNC(=O)c2ccc3c(c2)nc2n3CCCC2)cc1 | 86% (inactive) |
| CCCN1C(=O)CC(C(=O)OC)=C1C | 81% (inactive) |
| Cc1cccn2c(=O)c(C(=O)NCCc3ccccc3)cnc12 | 58% (inactive) |
| Cc1ccc(CN2CCCN(Cc3c(C)cc(C)cc3C)S2(=O)=O)cc1 | 91% (inactive) |
| CCOc1ccc(Nc2ncnc3onc(-c4ccc(Cl)cc4)c23)cc1 | 38% (active) |
| COc1cc(-c2ccno2)ccc1S(=O)(=O)N1CCN(c2ccc(F)cc2)CC1 | 67% (inactive) |
| COc1ccccc1NC(=O)Cn1c(=O)n(-c2cccc(C(C)=O)c2)c(=O)c2c3c(sc21)CN(C(C)=O)CC3 | 89% (inactive) |
| CCOc1cc(CNC(=O)C2CCN(c3nc4ccccc4[nH]3)CC2)cc(OCC)c1OCC | 20% (active) |
| COc1cccc2cc(C(=O)N3CCN(c4cc(C)ccc4C)CC3)c(=O)oc12 | 56% (inactive) |
